CYP2C9 act = CYP2C9 (human) activation | P11712 | recombinant CYP2C9, luciferin-H conversion, luminescence; hits give high values; factor 1 = untreated enzyme, 0 = blocked | activation factor at 5 µM | 96,000 tested, 1.4% active;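 active = activation factor of 2 or more for CYP2C9 at a 5 µM dose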;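 note: 0 = sulfaphenazole-blocked wells and 1 = vehicle-only wells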
Target sequence (P11712 whole entry, looked up): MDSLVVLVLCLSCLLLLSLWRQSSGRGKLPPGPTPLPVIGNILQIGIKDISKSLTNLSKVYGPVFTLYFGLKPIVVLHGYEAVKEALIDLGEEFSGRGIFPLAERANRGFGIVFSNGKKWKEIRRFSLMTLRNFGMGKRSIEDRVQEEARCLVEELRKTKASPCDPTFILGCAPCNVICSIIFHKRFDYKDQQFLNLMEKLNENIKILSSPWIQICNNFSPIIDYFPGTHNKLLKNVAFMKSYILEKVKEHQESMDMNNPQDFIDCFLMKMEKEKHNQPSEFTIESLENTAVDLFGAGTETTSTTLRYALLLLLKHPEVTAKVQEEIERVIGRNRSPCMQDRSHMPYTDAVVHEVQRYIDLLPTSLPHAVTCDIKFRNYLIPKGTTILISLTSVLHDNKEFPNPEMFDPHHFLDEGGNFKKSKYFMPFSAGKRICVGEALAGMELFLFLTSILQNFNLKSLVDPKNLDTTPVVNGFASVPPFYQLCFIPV
PostGolgi yeast = growth inhibition of a yeast mutant, post-Golgi transport screen; inhibition, % at 10 µM; 98,000 tested, 0.9% active; post-Golgi transport phenotypic cell assay;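 note: yeast cells grown in 1536-well plates; yeast grown about 18 h at 30C before absorbance read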
PostGolgi ctrl = growth of the yeast control strain, post-Golgi counter-screen | efflux-deficient yeast background strain, growth absorbance A615, 16 h | inhibition, % at 10 µM | 98,000 tested, 5% active | AID 738
CYP2C19 inh = human CYP2C19 inhibition. P33261. CYP2C19 Supersomes, luciferin-H EGE luminescence, 30 min. inhibition, % at 5 µM. 96,000 tested, 21% active. AID 778;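 active = CYP2C19 inhibition above a set limit at 5 µM in the primary screen, cut at about 50% in these data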;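 note: plate controls were negative control wells for no effect and 2.5 mM tranylcypromine positive control for full effect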
CYP2C9 inh = blocks human cytochrome P450 2C9 | P11712 | 96,000 tested, 20% active | inhibition, % at 5 µM | AID 777 | CYP2C9 Supersomes, luciferin-H conversion, luminescence;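 active = blocking of liver enzyme CYP2C9 beyond about 50% at 5 µM, limit read from the data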
CYP2C19 activ = cytochrome P450 2C19 (human) activation; activation factor at 5 µM; recombinant CYP2C19, luciferin-H EGE luminescence; hits give high values; 0 = fully inhibited enzyme, 1 = untreated enzyme; 96,000 tested, under 10 active; P33261;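 active = activation factor of at least 2 at 5 µM in the primary screen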;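 note: 0 = wells with 2.5 mM tranylcypromine and 1 = vehicle-only wells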
Numbers without * were called inactive; · = no result shown. Hits are enriched below; roughly 32% of the tested compounds scored in any of these assays. Cut-off read from the data, not from the text of the source, unless noted: active = inhibition above about 30%; inactive = the rest.

SMILES	CYP2C9 act	PostGolgi yeast	PostGolgi ctrl	CYP2C19 inh	CYP2C9 inh	CYP2C19 activ
CCCn1c(SCC(=O)Nc2c(CC)cccc2CC)nnc1C(C)C	0.5	17.9	6.9	57.7*	49.3	0.4
Cc1ccc(S(=O)(=O)N2CCCC2C(=O)Nn2cnnc2)cc1 (stereo not given)	0.9	1.3	-7.2	29.5	8.7	0.7
CC1=C(C(=O)Nc2ccccc2)C(c2ccco2)C(C#N)=C(SCc2ccccc2)N1 (stereo not given)	0	1.1	3.3	96.6*	96.2*	0
COC(=O)c1c(C(=O)OC)c(C)n(Cc2ccco2)c1C	1	1.2	11.5	41.3	-0.4	0.6
CCOC(=O)c1sc(NC(=O)C(CC)Sc2nnc3c4ccccc4n(C(C)C)c3n2)nc1C (stereo not given)	0.3	-1.2	3.2	35.2	66.5*	0.6
O=C(NCCCN1CCC(Cc2ccccc2)CC1)C1CC(=O)N(C2CCCCCC2)C1 (stereo not given)	0.6	4.3	2.4	20.6	43.5	0.8
CCC(CC)C(=O)NCCc1cc2ccc(OC)cc2[nH]c1=O	0.9	-2.5	5.7	2.2	9.3	1
CCOC(=O)c1ccc(S(=O)(=O)N2CCN(CC3CC=CCC3)CC2)cc1 (stereo not given)	1	0.8	2.2	5.3	-0.3	0.9
CCOC(=O)CC(=O)Nc1ccc(C)cc1	0.9	-4.0	5.5	11.0	12.6	0.9
CN1CCN(S(=O)(=O)c2ccc(Sc3nnc(-c4cccs4)n3-c3ccccc3)nc2)CC1	0.9	7.6	7.5	-2.9	8.0	1
Cc1nc(NC(=O)c2ccccc2)sc1-c1csc(Nc2ccc(F)cc2)n1	1.9	32.6*	-3.2	77.6*	-86.9	0.2
COc1ccccc1N1C(=O)CC(N2CCc3ccccc32)C1=O (stereo not given)	1.1	0.0	-0.9	90.8*	-5.4	0.1
CCC(Sc1nc2cc(OC)c(OC)cc2c(=O)n1Cc1ccco1)C(=O)NCCOC (stereo not given)	0.7	-8.3	-3.2	4.1	29.1	1
CCCc1cc(C(=O)Nc2c(C)n(C)n(-c3ccccc3)c2=O)no1	0.8	-0.2	13.7	10.2	22.0	0.9
COC(=O)CNc1nc(-c2ccncc2)nc2ccccc12	0.2	0.6	2.4	56.2*	83.6*	0.4
O=C(Nc1ccccc1Cl)c1cc(S(=O)(=O)N2CCCCC2)ccc1N1CCOCC1	0.8	-7.8	8.9	31.5	24.3	0.7
CCOC(=O)C1(c2nc(N)cs2)COC(=O)C1 (stereo not given)	·	-0.7	6.9	·	·	·
COc1cc(NC(=O)C2CCC(CNc3c(N4CCC(C)CC4)c(=O)c3=O)CC2)cc(OC)c1 (stereo not given)	0.5	-10.6	4.9	33.4	51.2*	0.7
O=C(Nc1ccc(Cl)c(Cl)c1)N(Cc1cccnc1)Cc1ccco1	0	96.3*	104.8*	99.0*	99.6*	0
NC(=O)Cn1c(=O)n(Cc2ccco2)c(=O)c2c3c(sc21)CCCCC3	0.8	-3.4	7.7	20.8	18.2	0.8
Cc1ccc(-c2nc3cc(C)ccc3o2)cc1	0.8	2.6	7.8	58.9*	21.4	0.4
Cn1c(=O)c2c(-c3cccc(F)c3)c3c(nc2n(C)c1=O)-c1ccccc1C3O (stereo not given)	0.9	-1.1	4.1	-13.7	5.1	1.1
CCOc1ccc(S(=O)(=O)N2CCN(C(=O)c3cccn3C)CC2)cc1	0.8	-7.7	29.7	63.5*	22.2	0.4
COc1ccc(CNC(=O)c2ccccc2SC)cc1	0.8	-2.0	0.9	89.6*	20.4	0.1
CCCCn1nnnc1SCC(=O)c1cc(Cl)ccc1OC	2*	10.1	22.9	74.5*	-103.6	0.3
SMILES	CYP2C9 act	PostGolgi yeast	PostGolgi ctrl	CYP2C19 inh	CYP2C9 inh	CYP2C19 activ
COc1ccccc1CNc1nc2nc3c(c(=O)n2[nH]1)CCC3	0.2	-3.5	7.8	27.8	75.5*	0.7
O=C(COc1ccc2ccc(=O)oc2c1)Nc1ccc2c(c1)OCCO2	·	4.8	0.6	·	·	·
Cc1ccc(S(=O)(=O)NCc2ccc(C(=O)NCCCN3CCN(C)CC3)cc2)cc1	1	1.7	0.9	-2.2	3.8	1
CCCc1nc(SCC(N)=O)[nH]c(=O)c1CC	1.1	5.5	1.8	0.4	-5.0	1
COCCSc1nnc(NS(=O)(=O)Cc2ccccc2)s1	0.3	-0.2	13.2	5.6	68.5*	0.9
CC(C)(C)C(=O)N1CCN(c2c(Cl)cccc2[N+](=O)[O-])CC1	0.1	1.9	15.7	64.8*	85.2*	0.4
COc1cc(CNC(C)(C)CO)ccc1OCC(=O)Nc1ccc(Br)cc1	0.9	7.8	13.0	2.4	7.4	1

Screening results as filed in PubChem.
